Consider eleven compounds from PubChem BioAssay.

Assay [1] relates to Wnt5a (protein binding on small-molecule microarray). Kind of assay: Wnt5a binders on small-molecule microarray, primary screen, biophysical, 635/667 nm fluorescence (AID 1142).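 Note: fluorescence read at 667 nm with signal to noise per printed feature.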 The following applies: 635 nm fluorescence, higher = more signal.
A short description of assay [2]: cell viability in Huh7 cells, primary screen, cytotoxicity control for HCV replication inhibitor project, CellTiter-Glo luminescence, basal, 48 h (AID 1143).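 Note: Huh7 hepatoma cells carrying a hepatitis C replication reporter with no stimulus; test concentration not given here.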 Particulars: Huh7 HCV replicon, higher = more signal, called active from +8 up or from −8 down. For orientation: Cellular ATP, detected with luciferase, serves as a proxy for viable cell number.
Assay [3] is described as follows: P. aeruginosa biofilm formation inhibitors, primary screen, PAO1 strain, BacTiter-Glo luminescence, LB-PBS (AID 1144). The following applies: 12 h, higher = more signal.
Assay [4] can be described thus: CREB reporter modulators without forskolin, primary screen, cell-based, PC12, CRE-LacZ reporter, unstimulated (AID 1145). Particulars: no forskolin, luminescence, 4.5 h, higher = more signal, called active from +8 up or from −8 down.
A short description of assay [5]: CREB reporter modulators under forskolin, primary screen, cell-based, PC12, CRE-LacZ reporter, forskolin-stimulated (AID 1146).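 Note: PC12 cells with 6xCRE LacZ reporter stimulated by forskolin 10 µM; beta-galactosidase reporter signal reflecting CREB driven transcription.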 The following applies: luminescence, 4.5 h, higher = more signal, called active from +8 up or from −8 down.
For assay [6], the target named is Streptavidin (Streptomyces avidinii) (UniProt P22629). Kind of assay: streptavidin binders on small-molecule microarray, primary screen, artefact control for SMM compound annotation, biophysical, 635/667 nm fluorescence (AID 1147).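 Note: signal reflects streptavidin binding to arrayed compounds as a control protein.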 The following applies: streptavidin binding, higher = more signal.
Streptavidin (Streptomyces avidinii), sequence (P22629 whole entry, looked up): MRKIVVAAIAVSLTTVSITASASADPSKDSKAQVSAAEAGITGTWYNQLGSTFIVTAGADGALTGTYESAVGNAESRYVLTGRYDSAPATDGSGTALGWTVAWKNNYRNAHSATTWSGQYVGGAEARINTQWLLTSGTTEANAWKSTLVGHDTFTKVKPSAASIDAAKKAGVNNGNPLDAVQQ
Assay [7] in a line: small-molecule binders of probe aInhba, primary screen, biochemical, small-molecule microarray, 635/667 nm fluorescence (AID 1148).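 Note: score merges 667nm spot fluorescence with signal-to-noise for antibody binding to printed compounds.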 Particulars: higher = more signal.
Assay [8] concerns the target Torsin-1A (Homo sapiens) (UniProt O14656). Kind of assay: torsin A binders from cell lysate, primary screen, small-molecule microarray, wild-type, 635/667 nm (AID 1149). The following applies: COS7 hTOR1A-WT lysate, 635 nm fluorescence, higher = more signal.
The target is the same in assay [9]. Nature of the assay: small-molecule binders of mutant TOR1A in lysate, primary screen, cell lysate, small-molecule microarray, COS7 lysate, 635/667 nm fluorescence (AID 1150).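 Note: score pools 667 nm emission and signal to noise measuring lysate protein binding.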 Particulars: COS7 hTOR1A mutant lysate, 635 nm fluorescence, higher = more signal.
For assay [10], the system named is Sonic hedgehog protein (Shh). Kind of assay: small-molecule binders of Shh protein, primary screen, biochemical, small-molecule microarray, 635/667 nm fluorescence (AID 1151).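 Note: Shh protein binding to compounds spotted on small-molecule microarray slides; score combines spot fluorescence intensity with signal-to-noise across triplicate slides.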 Particulars: small-molecule microarray binding, 635 nm fluorescence; higher = more signal.

Calls of active or inactive are those of the source. Unless noted, the rule behind the calls is not given here.

Torsin-1A (Homo sapiens), sequence (O14656 whole entry, looked up): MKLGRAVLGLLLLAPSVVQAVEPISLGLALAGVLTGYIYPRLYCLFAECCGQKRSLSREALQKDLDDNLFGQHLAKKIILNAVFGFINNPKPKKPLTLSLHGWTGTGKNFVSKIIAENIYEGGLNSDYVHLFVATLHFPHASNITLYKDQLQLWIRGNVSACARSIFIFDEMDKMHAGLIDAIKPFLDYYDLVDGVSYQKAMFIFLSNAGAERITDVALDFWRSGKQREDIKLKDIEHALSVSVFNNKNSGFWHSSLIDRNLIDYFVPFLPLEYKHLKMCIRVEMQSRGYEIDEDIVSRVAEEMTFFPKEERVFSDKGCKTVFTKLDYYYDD

For the compound `CC(C)[Si]1(C(C)C)O[C@@H](c2ccccc2)c2cc(-c3ccc(-c4ccc(Cl)c(Cl)c4)o3)nc(-c3ccccc3)c21`, the composite z-score in assay [1] was -0.0503; in assay [6], 0.105; in [7], -0.0044; with Torsin-1A (Homo sapiens) [8], -0.118; with Torsin-1A (Homo sapiens) [9] it was 0.261; in assay [10], 0.15. Further, the z-score in [2] is -0.62 (inactive); in assay [3] it was 0.115 (inactive); in assay [4], -1.12 (inactive); in [5], 2.02 (inactive).

For `CC[C@@H]1C=C(C(=O)O)[C@H](c2ccc(Br)cc2)N1S(=O)(=O)c1ccc(C)cc1`, the composite z-score in assay [1] is -0.13; in assay [6], 0.791; in assay [7], 0.222; with Torsin-1A (Homo sapiens) [8] it was 0.297; in the assay with Torsin-1A (Homo sapiens) [9], 0.233; in [10], 0.248. For the same compound, the z-score in assay [2] was -0.141 (inactive); in assay [3] it was 0.598 (inactive); in assay [4], 0.0798 (inactive); in assay [5], 0.472 (inactive).

With `COC(=O)[C@@]1(Cc2ccc(OC)cc2)[C@H]2c3cc(C(=O)N(C)C)n(C)c3C[C@H]2CN1C(=O)c1ccccc1`, the composite z-score in [1] is 0.485; in assay [6], 1.77; in assay [7], 0.706; with Torsin-1A (Homo sapiens) [8] it was -0.0231; with Torsin-1A (Homo sapiens) [9] it was 0.777; in assay [10], 0.418. Also, the z-score is -3.59 (inactive) in assay [2], 0.584 (inactive) in [3], 0.0041 (inactive) in assay [4] and 0.0225 (inactive) in assay [5].

For the compound `COc1cc(COC(C)=O)ccc1OC(C)=O`, the composite z-score was 1.27 in assay [1]; -0.114 in assay [6]; 0.257 in assay [7]; 0.343 in the assay with Torsin-1A (Homo sapiens) [8]; 0.141 in the assay with Torsin-1A (Homo sapiens) [9]; 0.857 in [10]. Further, the z-score was -1.68 (inactive) in [2], -1.48 (inactive) in [3], 1.42 (inactive) in [4] and 68.7 (active) in [5].

`CC(C)N1C(=O)C[C@@](C(=O)NCC(F)(F)F)(c2ccc([N+](=O)[O-])cc2)[C@H]1c1ccc(CO)cc1`: the composite z-score in assay [1] is -0.492; in assay [6], 0.14; in [7], -0.128; with Torsin-1A (Homo sapiens) [8] it was 0.894; in the assay with Torsin-1A (Homo sapiens) [9] it was 0.0412; in assay [10], 1.24. Also, the z-score in [2] is -4.06 (inactive); in assay [3], -1.76 (inactive); in [4], -0.761 (inactive); in [5] it was -1.24 (inactive).

For the compound `CCCC[C@@H]1C[C@H]1[C@@H](NC(=O)c1cccs1)c1ccc(-c2ccccc2)cc1`, the composite z-score in assay [1] was -0.0739; in assay [6], 0.0523; in assay [7], 0.0541; with Torsin-1A (Homo sapiens) [8] it was -0.473; with Torsin-1A (Homo sapiens) [9], -0.0352; in assay [10] it was 1.73. Moreover, the z-score was -2.14 (inactive) in assay [2], -0.218 (inactive) in assay [3], 1.35 (inactive) in assay [4] and 2.05 (inactive) in assay [5].

For the compound `CCCCCN1CC=CC23O[C@@H]4/C=C\CCC(C)OC(=O)C4[C@H]2C(=O)N(C(C)CO)[C@@H]3C1=O` (stereo not given in full), the composite z-score was -0.105 in [1]; -0.659 in assay [6]; -0.0933 in [7]; -1.11 in the assay with Torsin-1A (Homo sapiens) [8]; -0.742 in the assay with Torsin-1A (Homo sapiens) [9]; 1.09 in [10]. Further, the z-score in assay [2] is 0.28 (inactive); in assay [3], -0.818 (inactive); in [4], -1.17 (inactive); in assay [5] it was -0.672 (inactive).

As for `N#Cc1ccc(NN2C(C(O)C(c3ccccc3)c3ccccc3)C=CC3C(=O)N(c4ccccc4)C(=O)C32)cc1` (stereo not given), the composite z-score in assay [1] is 0.382; in assay [6] it was 1.21; in assay [7], 0.204; in the assay with Torsin-1A (Homo sapiens) [8] it was 0.604; with Torsin-1A (Homo sapiens) [9], 0.274; in assay [10], -0.634. The z-score in assay [2] was -0.919 (inactive); in assay [3], -0.731 (inactive); in assay [4], 0.243 (inactive); in assay [5], -0.69 (inactive).

As to `C=CCNC(=O)[C@H]1[C@@H]2C(=O)O[C@@H](c3ccccc3)[C@@H](c3ccccc3)N2[C@@H](c2ccccc2OCCO)[C@]12C(=O)Nc1ccc(C#CCCO)cc12`, the composite z-score in assay [1] was 0.805; in assay [6], -0.378; in assay [7], -0.0944; with Torsin-1A (Homo sapiens) [8], -0.897; with Torsin-1A (Homo sapiens) [9], -0.202; in assay [10], -0.322. Besides, the z-score in assay [2] was -3.21 (inactive); in assay [3] it was 0.481 (inactive); in assay [4], -0.141 (inactive); in [5], 4.71 (inactive).

As to `COC(=O)[C@@]1(Cc2ccc(F)cc2)[C@H]2c3cc(C(=O)N4CCCC4)n(CCCNc4ncc(C(F)(F)F)cc4Cl)c3C[C@H]2CN1C(=O)c1ccccc1`, the composite z-score in assay [1] was -0.026; in assay [6], 0.919; in assay [7], 0.656; with Torsin-1A (Homo sapiens) [8], -0.107; with Torsin-1A (Homo sapiens) [9], -0.0136; in [10], -0.516. In addition, the z-score was -1.89 (inactive) in assay [2], -0.0456 (inactive) in assay [3], 1.74 (inactive) in [4] and -0.152 (inactive) in assay [5].

Take `CN(C)CCCCCCNC(=O)[C@H]1C[C@H]2C(=O)N3CCC[C@H]3C(=O)N2[C@H]1c1ccc(O)cc1`: the composite z-score was 0.899 in assay [1]; 0.192 in assay [6]; 0.019 in assay [7]; 1.95 with Torsin-1A (Homo sapiens) [8]; -0.118 in the assay with Torsin-1A (Homo sapiens) [9]; 2.04 in assay [10]. The z-score in assay [2] is -0.865 (inactive); in assay [3], 0.332 (inactive); in assay [4], -0.268 (inactive); in [5] it was -0.933 (inactive).
